Measurements as given in PubChem BioAssay AID652020 (National Center for Advancing Translational Sciences (NCATS), 2013).
The other results are listed elsewhere or left out. Inconclusive results are not listed. Active and inactive are the calls of the source. The call rests on the fitted dose curve; in most records, active means well fitted curve in the direction sought with a large enough effect; inconclusive means small, poorly fitted or top-dose-only effect, or another doubt; inactive means no such curve, though single readings can be large or run the other way.

What follows are compounds tested against Glutathione reductase, mitochondrial (Homo sapiens) (UniProt P00390) (assay: qHTS Assay for Inhibitors of Mammalian Selenoprotein Thioredoxin Reductase 1 (TrxR1): Counterassay in Glutathione Reductase (GR)). Conditions: purified GR, DTNB reduction absorbance 405 nm kinetic; series mostly up to 57.1 µM.
Glutathione reductase, mitochondrial (Homo sapiens), sequence (P00390 whole entry, looked up): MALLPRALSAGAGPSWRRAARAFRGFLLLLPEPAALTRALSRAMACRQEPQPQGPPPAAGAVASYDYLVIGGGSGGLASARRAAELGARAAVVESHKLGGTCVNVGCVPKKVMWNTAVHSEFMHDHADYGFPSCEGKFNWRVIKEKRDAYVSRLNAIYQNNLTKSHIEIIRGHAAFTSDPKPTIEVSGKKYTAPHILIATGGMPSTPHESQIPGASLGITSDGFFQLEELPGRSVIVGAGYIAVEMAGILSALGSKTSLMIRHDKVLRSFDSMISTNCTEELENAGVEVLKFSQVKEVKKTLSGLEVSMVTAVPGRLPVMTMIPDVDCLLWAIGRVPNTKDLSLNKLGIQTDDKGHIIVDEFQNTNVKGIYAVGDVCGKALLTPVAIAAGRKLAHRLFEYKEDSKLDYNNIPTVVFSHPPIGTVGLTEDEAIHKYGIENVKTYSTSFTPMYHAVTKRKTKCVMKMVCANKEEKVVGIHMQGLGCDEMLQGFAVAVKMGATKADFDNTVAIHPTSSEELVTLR
Source text: The selenoprotein thioredoxin reductase (TrxR; EC 1.8.1.9) is a FAD containing homodimeric pyridine nucleotide-disulfide oxidoreductase with many cellular roles. Together with NADPH and its prime substrate thioredoxin (Trx), the enzyme forms the core of the Trx system. The mammalian Trx system exerts a wide spectrum of functions including redox regulation, antioxidant defense, regulation of transcription factors as well as support of cell growth and replication. Many of these functions involve the reduction of Trx, which may subsequently reduce a number of different substrates including ribonucleotide reductase, peroxiredoxins or NFkB. Mammalian TrxR itself also has a broad substrate specificity, reducing both protein and non-protein substrates, including low molecular weight compounds such as dehydroascorbate, lipoic acid, ubiquinone, and juglone. In addition, several drugs in clinical use for anticancer treatment are indeed known to target TrxR1. This assay is counterassay using a yeast glutathione reductase (GR) assay. The desired outcome is inactivity in this assay. NIH Molecular Libraries Probe Production Network [MLPCN] NIH Chemical Genomics Center [NCGC] MLPCN Grant: MH090846 Assay Provider: Elias Arner, Karolinska Institute
Three microliters of reagents (100 microM NADPH and 60 nM hGR or 100 microM NADPH as no-enzyme control) was dispensed into 1,536-well black clear-bottomed plates (Buffer: 0.1 M potassium phosphate, pH 7.4/10 mM EDTA, 0.01 % Tween-20). Compounds (23nl) was transferred via Kalypsys pin tool equipped with 1536-pin array. The plates were incubated for 15 min at room temperature, and 1microl aliquot of 500 microM NADPH was added, immediately followed by a 1 microl aliquot of 15 mM DTNB (3 mM final concentration) to start the reaction. The plate was transferred to a ViewLux high-throughput CCD imager (Perkin-Elmer, Wellesley, MA) where kinetic measurements (one read per 5 min for 6 reads, total time 25 min) of the TNB absorbance was acquired using a 405 excitation filter.
O=C(/C=C/c1ccco1)Nc1cccc(-c2nc3ccccc3[nH]2)c1 was tested, and the outcome was “inactive”.
In the case of Cc1ccccc1-c1nc(CS(=O)(=O)CC(=O)N2CCc3ccccc3C2)c(C)o1, the outcome was “inactive”.
With CC1CCN(C(=O)c2ccc(S(=O)(=O)Cc3cc(F)ccc3F)c([N+](=O)[O-])c2)CC1 the outcome was “inactive”.
